Assay outcomes from PubChem BioAssay.
HCT116 PTEN-null – growth suppression of PTEN-null HCT116, primary screen, cell-based, CellTiter-Glo | HCT116 PTEN-null viability, 60 h; hits give low values | viability, % at 10 µM | 140,000 compounds, 1.2% hits | AID 827, 2007;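 active means viability at or below a set limit, 4 SD under the median of all tested compounds, cut at about 3.7% in these data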;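 further: PTEN knockout HCT116 line with beta catenin targeted HCT116 as companion control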
Insulin prom up – insulin promoter activators in MIN6 cells, imaging, high-content screening, mouse beta cells. MIN6 insulin promoter-GFP reporter; hits give high values. 190,000 compounds, 0.3% hits. z-score at 5 µM;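 active means z-score above 3 at 5 µM with at least 500 cells counted in the well; inconclusive means wells under 500 cells, flagged as cytotoxic or low count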
Autophagy HCS – autophagy modulators in MEF cells, primary screen, imaging, high-content, MEF GFP-LC3. 190,000 compounds, 0.98% hits. calls only at 10 µM (by protocol). AID 463193, 2010. MEF GFP-LC3 puncta imaging; test concentration mostly 10 µM;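 active means percentage of spot-positive cells more than 3 SD above its plate mean, without a fluorescence outlier flag or 80% toxicity; inconclusive means no clear call, values can overlap the other calls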;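 further: spot-positive cell cutoff set from DMSO-treated cells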
Lmaj promast – Leishmania major promastigote growth inhibition, primary screen; Leishmania major promastigotes, resazurin fluorescence viability; inhibition, % at 10 µM; 200,000 compounds, 9% hits; in the data active means inhibition above about 50%;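 further: promastigotes grown with compound for 44 hours at 28 °C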
HCT116 bCat-KO – primary screen for growth suppressors in beta-catenin knockout HCT116 cells (colon tumor, human) | 140,000 compounds, 1.5% hits | HCT116 beta-catenin knockout viability, CellTiter-Glo, 60 h; hits give low values | AID 818, 2007 | viability, % at 10 µM;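 active means viability at or under a set limit, the compound median less 4 SD, cut at about 6% in these data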;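 further: 0% = Hyamine 1622 control at 20 µM and 100% = untreated cell control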
INS promoter inh – inhibitors of insulin promoter-driven GFP, primary screen, imaging, TRM-6 cells (human fetal islet line), eGFP reporter, cell count; reporter expression induced with tamoxifen; inhibition, % at 2 µM; 130,000 compounds, 0.9% hits;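 active means inhibition above the mean plus 3 SD, with well images judged a real hit on visual review, cut at about 60% in these data, passing the limit was not always enough; inconclusive means inhibition over the cutoff but images rejected on review; inactive means inhibition not above the cutoff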
Numbers without * were called inactive; i = inactive; ? = inconclusive; · = no result shown; + = active, no number. An excerpt weighted towards active compounds, which were near 9.6% of everything screened.

SMILES	HCT116 PTEN-null	Insulin prom up	Autophagy HCS	Lmaj promast	HCT116 bCat-KO	INS promoter inh
O=S1(=O)CCN2C=Nc3sc4c(c3C2=N1)CCCC4	104.5	2.19	i	-3.1	93.9	-3.1
O=C(NCCCN1CCN(c2ccccc2F)CC1)Nc1ccc(F)cc1	89.3	-0.91	i	17.6	89.9	-78.6
Fc1ccc(/C=C2\CCCC3=C2Nc2ncnn2C3c2ccc(F)cc2)cc1 (configuration not stated)	1.8*	0.36	i	73.2*	2.0*	38.5
CCOc1ccc(S(=O)(=O)c2c(C(=O)c3ccc(C)cc3)cnc3cc4c(cc23)OCCO4)cc1	73.0	-0.02	i	16.8	84.9	·
Cc1ccc(-c2nn(-c3ccccc3)cc2CSC(=N)N)cc1	1.0*	-0.56	i	100.2*	1.1*	57.7
COc1ccc(-c2cc(C(F)(F)F)nc(N3CCOCC3)n2)cc1	88.6	·	i	-2.2	88.9	-54.3
COc1ccc(N2C3=C(CC4=C2CC(C)(C)CC4=O)C(=O)CC(C)(C)C3)cc1	1.1*	0.83	i	100.4*	1.1*	-62.9
Cc1ccc(S(=O)(=O)c2cc3ccccc3oc2=Nc2ccc3c(c2)OCO3)cc1	90.3	-2.3	+	-4.9	80.9	40.0
O=C(NCC1CCCN(Cc2ccc3nonc3c2)C1)c1cccc(C(F)(F)F)c1 (configuration not stated)	·	-0.72	i	87.0*	·	21.4
N#Cc1c2ccc(O)cc2n2ccccc12	·	0.31	i	100.4*	·	·
CC(C)(O)C#Cc1ccc(CN2CCCC(CO)(Cc3cccc(Cl)c3)C2)cc1 (configuration not stated)	·	·	i	97.0*	·	·
Cc1ccc(-c2csc(NC(=O)c3cc([N+](=O)[O-])ccc3N3CCOCC3)n2)cc1	·	0.52	i	5.3	·	23.5
CCCOC(=O)c1ccc(-c2c(C)noc2-c2ccc(OC)cc2O)o1	88.1	-0.37	i	56.2*	81.1	-3.6
COc1ccc(NC(=S)N(CCCN2CCCC(C)C2)Cc2cccs2)cc1 (configuration not stated)	·	-0.76	i	95.2*	·	0.0
O=C(/C=C/c1cccs1)NC(=S)NNC(=O)c1ccccc1O	·	-4.75	i	98.6*	·	-150.0
CC(=O)/C(N=Nc1cc(C)ccc1O)=C(\C)O	·	1.84	i	-8.8	·	·
Cc1ccc(NC(=O)CCNS(=O)(=O)c2ccc3c(c2)oc(=O)n3C)c(C)c1	90.0	-0.17	i	-2.5	96.3	·
CCOc1ccc(NC(=O)/C=C/c2ccc(OC)cc2)c([N+](=O)[O-])c1	94.3	-0.26	+	44.2	99.4	13.2
NNc1nccc(Nc2ccccc2C(=O)O)n1	86.2	-0.21	i	-7.7	87.8	-5.9
COc1ccc(Nc2ncccc2C(=O)NCc2ccccc2)cc1	68.8	·	i	0.5	69.6	·
CCN(CC)C(=O)c1c2c(nc3ccccc13)-c1ccccc1CC2	57.1	0.12	i	62.4*	55.7	-40.9
COc1ccc(C(=O)/C=C/c2ccc(OC)c(CN3CCOCC3)c2)cc1	13.8	·	i	86.0*	12.1	·
CC(=O)SCC(C)C(=O)NCc1ccccc1 (configuration not stated)	100.2	·	i	-3.6	98.7	19.2
Cc1ccc(OCC(=O)OC2CCCN(C)C2)cc1 (configuration not stated)	·	0.58	i	-4.3	·	·
[O-]c1c[n+](-c2ccc(-[n+]3cc([O-])on3)cc2)no1	·	1.16	i	4.0	·	·
SMILES	HCT116 PTEN-null	Insulin prom up	Autophagy HCS	Lmaj promast	HCT116 bCat-KO	INS promoter inh
CSc1oc(-c2ccccc2)nc1C(N)=O	94.5	·	i	-8.8	100.0	22.2
Cc1nc(SCC(=O)NCCc2ccccc2)c2oc3ccccc3c2n1	79.2	0.13	i	-0.6	101.3	-5.3
CN(C)c1ccc(C(=O)N/N=C/c2cc(Br)cc(Br)c2O)cc1	·	4.65*	·	·	·	·
CC(C)CC(NS(=O)(=O)c1ccc2c(c1)oc(=O)n2C)C(=O)N1CC=C(c2ccccc2)CC1 (configuration not stated)	68.6	1.06	i	85.7*	82.0	·
O=[N+]([O-])c1cc(-c2nnc(-c3ccccc3)o2)ccc1Oc1ccc(Cl)cc1	83.4	0.07	i	-9.4	82.0	·
O=C(COC(=O)c1cccc(S(=O)(=O)N2CCCC2)c1)Nc1ccccc1	·	0.23	i	-3.0	·	46.0
OCC1(Cc2ccccc2)CCN(Cc2cccc(F)c2F)CC1	·	-0.81	i	12.8	·	·
O=C(NC(Cc1c[nH]c2ccccc12)C(=O)Nc1ccc(F)cc1)c1cccs1 (configuration not stated)	65.0	-0.39	i	16.5	57.6	-16.7
COc1ccc(C2NCCc3c2[nH]c2ccccc32)cc1COc1ccc(F)cc1 (configuration not stated)	0.9*	-0.81	i	100.3*	1.2*	-6.9
O=C(CCN1CCCCC1)Nc1cccc(Cl)c1	107.9	-0.28	i	5.0	104.9	-13.5
CN(C)c1ccnc(N(Cc2ccccc2)Cc2ccccc2)c1C#N	85.1	0.29	i	97.6*	73.7	17.4
COc1cc2c(cc1NC(=O)CSc1ccccc1)oc1ccccc12	102.3	-0.02	i	5.1	95.0	-20.0
O=C(c1ccccc1)c1ccc(OCC(O)CN2CCCCC2)cc1 (configuration not stated)	96.5	-0.22	i	89.5*	88.5	-31.8
CCOC(=O)c1c(-c2ccccc2)c(C(C)=O)c(=O)n(C)c1C	98.9	0.06	i	-7.2	102.1	·
NC(=NCCc1ccccc1)NS(=O)(=O)c1cccs1	·	-1.39	i	5.2	·	20.0
Cc1ncc(CO)c(/C=N/NC(=O)c2ccc(O)cc2)c1O	91.1	-0.14	i	0.4	86.0	11.1
CCc1ccc(-c2c(C)sc(NC(=O)C3CCC3)c2C#N)cc1	97.3	0.75	i	50.4*	95.7	14.3
CCCn1c(NC(=O)c2ccc(Cl)c(S(=O)(=O)N3CCCC3)c2)nc2ccccc21	8.6	?	i	71.6*	7.6	·
CCCOC(=O)c1ccc(Oc2c(-c3ccc(O)cc3O)n[nH]c2C)cc1	90.1	0.19	i	-5.3	95.2	-7.1
COc1ccc(Nc2nc(NC(C)(C)C)nc(N3CCOCC3)n2)c(OC)c1	·	-0.36	i	44.7	·	-5.3
O=C(NCc1ccccc1)c1ccc(S(=O)(=O)N2CCCC2)cc1	111.8	·	i	2.0	96.1	-14.3
CC(C)(C)c1ccc(S(=O)(=O)N2CCN(CCC#N)CC2)cc1	93.6	-0.09	i	56.2*	91.0	-71.4
Oc1[nH]c2ccccc2c1N=Nc1nc2ccccc2s1	1.6*	·	i	-1.3	1.3*	·
O=C(c1cc(N2C(=O)C3C4CCC(C4)C3C2=O)ccc1Cl)N1CCCCCC1 (configuration not stated)	·	0.07	i	-4.1	·	-25.9
Cc1cc(C)n(-c2nc(NCc3cccnc3)c3c4c(sc3n2)COC(C)(C)C4)n1	7.6	0.06	i	12.9	4.5*	·
COc1cccc(N(C(=O)CS(=O)CC(=O)Nc2ccc(F)cc2)C(C(=O)NC2CCCCC2)c2cccs2)c1 (configuration not stated)	83.3	1.01	i	24.5	81.8	-37.9
CCOC(=O)c1c(NC(=O)c2nn(CC)cc2Br)sc2c1CCCCC2	72.8	-0.41	i	16.8	82.8	50.0
CN(C(=O)c1ccccc1Cl)C1CCCCC1	85.5	1.1	i	1.2	79.0	-5.0
